Broadly, the inhibition is the relative decrease from the control value, in per cent.

The structures appear in SMILES notation. The whole screen tested about 220,000 compounds, of which about 1,500 (0.68%) were called active. What follows is part of a selection rich in actives, with near analogues and random picks from the rest. Values without a mark were called inactive.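 The calls were made as follows: active = Hck-Nef kinase inhibition above about 50% (limit read from the data); inactive = inhibition below that limit.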

Here are results for 27 compounds from PubChem BioAssay AID463187 (University of Pittsburgh Molecular Library Screening Center, 2010).

Tyrosine-protein kinase HCK (Homo sapiens), sequence (P08631 whole entry, looked up): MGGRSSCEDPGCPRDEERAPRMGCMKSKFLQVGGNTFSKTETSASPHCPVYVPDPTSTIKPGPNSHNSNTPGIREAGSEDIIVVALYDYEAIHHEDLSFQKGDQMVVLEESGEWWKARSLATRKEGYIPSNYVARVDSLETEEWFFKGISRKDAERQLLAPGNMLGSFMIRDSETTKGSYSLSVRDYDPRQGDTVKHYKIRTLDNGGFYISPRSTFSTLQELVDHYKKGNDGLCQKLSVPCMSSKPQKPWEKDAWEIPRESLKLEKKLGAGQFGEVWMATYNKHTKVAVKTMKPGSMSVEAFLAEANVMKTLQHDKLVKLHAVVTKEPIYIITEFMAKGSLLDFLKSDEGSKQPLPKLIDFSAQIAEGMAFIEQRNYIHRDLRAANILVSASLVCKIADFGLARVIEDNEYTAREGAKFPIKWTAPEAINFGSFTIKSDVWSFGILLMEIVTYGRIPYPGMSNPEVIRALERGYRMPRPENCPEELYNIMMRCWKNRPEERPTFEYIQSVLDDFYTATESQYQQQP

The experiment concerns the target Tyrosine-protein kinase HCK (Homo sapiens) (UniProt P08631). Description: inhibitors of Nef-activated human Hck kinase, primary screen, biochemical, Z-Lyte FRET, 384-well, Hck-YEEI (AID 463187).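 Also: 0% = DMSO with Hck plus Nef and 100% = Hck alone without Nef.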 The note with it: Recombinant Hck-YEEI plus Nef, Z-Lyte FRET kinase assay; at 20 µM; active compounds read high.
Consider `Cc1ccc(-c2nn(-c3ccccc3)cc2/C=C/C(=O)Nc2cccc(S(N)(=O)=O)c2)cc1`, for which the inhibition was 14.1%. The figure for `CCNC(=S)NNC(=O)c1ccc2ncccc2c1` is 27.6%. The figure for `CNC(=S)Nc1ccc([N+](=O)[O-])cc1` is 21.3%; for `COC(=O)CCCC1=CC2=CC(=O)C(C)(OC(=O)c3cccs3)C(=O)C2=CN1CC1CC1` (configuration not stated) it is 10.7%. With `O=C(Cc1c(O)c2ccccc2[nH]c1=O)NCc1ccccc1`, the inhibition was 2.47%. Regarding `O=C(O)C1C2C=CC(O2)C1C(=O)NCCc1cccc(Cl)c1` (configuration not stated), the inhibition was 15.6%. On to `Cc1nn(C)cc1CNC(=O)Nc1ccc(Cl)cc1`, for which the inhibition is 12.3%. Then `Cc1cccn2c(=O)c3cc(C#N)c(=O)n(CCCN4CCOCC4)c3nc12`, with 178% (active); and `Cc1cc(C)c2c(n1)nn1c(N3CCN(c4cccc(Cl)c4)CC3)cc(C)nc21`, with 35.2%; and `Cc1ccc2nc(-c3ccccn3)cc(C(=O)Nc3ccc4c(c3)OCO4)c2c1`, with -2.84%.

In the case of `COC(=O)C1=CN(Cc2ccc(OC)c(OC)c2)C=C(C(=O)OC)C1c1cccs1`, the inhibition was 79.3% (active). Consider `O=C(CN1C(=O)/C(=C\c2ccccc2F)SC1=S)Nc1nc2ccccc2s1`, for which the inhibition was 4.36%. As to `COc1ccc(NC(=S)NCc2cccs2)c(OC)c1`, the inhibition is 0.854%. With `CCOc1ccc(CCNC(=O)C2=C(C)C(=O)OC23CCC(C)CC3)cc1OCC` (configuration not stated), the inhibition was 25.3%. Then `Cc1cc(C)c2nc(-c3cccnc3)cc(C(=O)Nc3ccc(S(=O)(=O)Nc4onc(C)c4C)cc3)c2c1`, with 62.9% (active); and `Cc1ccc(N2C(=O)CC(Nc3cccc4ccccc34)C2=O)cc1` (configuration not stated), with 20.6%.

Turning to `N=c1ccn(CC(=O)NC(N)=O)c2ccccc12`, the inhibition was 0.937%. Take `COc1ccc(CCNC(=O)COC(=O)/C=C/c2cccs2)cc1OC`: the inhibition was 19.3%. For the compound `CCc1cccc2c(=O)c(C(=O)NCCCOC)c[nH]c12`, the inhibition is -18.3%. In the case of `O=C(N/N=C/c1ccc([N+](=O)[O-])o1)c1cccc(S(=O)(=O)N2CCOCC2)c1`, the inhibition is 18.1%.

With `O=C(NCc1csc(-c2cccs2)n1)C1CC1`, the inhibition is -1.15%.

`COC/C=C/C1=CC2=CC(=O)C(C)(OC(=O)CCC(=O)OC)C(=O)C2=CO1` (configuration not stated): the inhibition is 51.9% (active).

In the case of `O=C(Nc1ccc(Cl)cc1)Nc1ccc(Oc2cccnc2)nc1`, the inhibition is -9.14%.

On to `CO/N=C(\N)c1ccc([N+](=O)[O-])cc1`, for which the inhibition was 3.14%. On to `Cc1c(CCOC(=O)CC23CC4CC(CC(C)(C4)C2)C3)sc[n+]1Cc1ccc([N+](=O)[O-])cc1`, for which the inhibition is 6.69%. Turning to `CC(C)Cn1cnc2c1c(=O)n(CC(O)c1ccccc1)c(=O)n2CC(C)C` (configuration not stated), the inhibition was 1.05%. The figure for `Cc1cc(/C=C2/C(=N)N3C(=NC2=O)SN=C3S(C)(=O)=O)c(C)n1-c1ccccc1` is 0.408%.
